High-throughput results (PubChem)
ATXN viability – Viability Counterscreen for Primary qHTS for Inhibitors of ATXN expression; S2 cells (HEK-293 line with an ATXN2-luciferase reporter) viability, CellTiter-Fluor protease fluorescence, 24 h; AID 651635, 2014; Potency, µM (top dose mostly 56.7 µM), most hits filed as cytotoxic; 0.49% of 400,000 active; also: nearly all actives have a fitted effect of over 40% in size
ATXN2 expr inh – Primary qHTS for Inhibitors of ATXN expression | 0.72% of 360,000 active | Potency, µM (titrated, usually from 57 µM), for the others: top-dose activity change, negative = inhibition, most hits filed as inhibitors | HEK-293 ATXN2-luciferase reporter, luminescence, 24 h; also: % is scaled to controls: 0 for no effect and ±100 for the full control effect; nearly all actives have a fitted effect of over 55% in size
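qHTS (up to 57 uM final) was run with 24 h compound exposure of reporter cells at 37 °C. Each well was multiplexed: SteadyGlo luminescence measured ATXN2-luciferase expression after a fluorogenic Gly-Phe-AFC viability readout (25 uM final).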
KB-V1 cytotox – qHTS assay for MDR1-selective chemotherapeutics: Primary screen using the drug-selected MDR subline cells KB-V1; KB-V1 MDR cells viability, CellTiter-Glo, 72 h; Potency, µM (top dose mostly 46.1 µM), most hits filed as cytotoxic; 3.4% of 400,000 active; AID 1347076, 2019; also: % is scaled to controls: 0 for no effect and ±100 for the full control effect; nearly all actives have a fitted effect of over 60% in size
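Following 72 h at 37 degrees C with compound, KB-V1 cell viability was read by CellTiter-Glo luminescence, medium being phenol-red-free DMEM plus 10% FBS; concentration-response parameters came from normalized, curve-fitted qHTS data.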
KB-3-1 cytotox – qHTS assay for MDR1-selective chemotherapeutics: Primary screen using the parental adenocarcinoma cell KB-3-1 | 1.4% of 400,000 active | KB-3-1 viability, CellTiter-Glo ATP luminescence, 72 h | AID 1347075, 2019 | Potency, µM (doses to about 46.1 µM), most hits filed as cytotoxic; also: % is scaled to controls: 0 for no effect and ±100 for the full control effect; nearly all actives have a fitted effect of over 60% in size
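Multi-concentration cytotoxicity screen in KB-3-1 cells grown in DMEM lacking phenol red with 10% FBS. After 72 h at 37 °C with compound, ATP-dependent luminescence was recorded.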
HT1080 IDH1KD tx – qHTS for induction of synthetic lethality in tumor cells producing 2HG: qHTS for the HT-1080-IDH1KD cell line; HT-1080 IDH1 knockdown viability, ATP luminescence, 48 h; Potency, µM (highest dose often 46.1 µM), inactives show top-dose activity, negative = toxicity, actives largely listed as cytotoxic; 2% of 360,000 active; AID 686971, 2013;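 also: 0% = DMSO wells and -100% = cell-free medium wells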
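% activity derives from luminescence (CellTiter-Glo), normalised to DMSO and no-cell wells. HT-1080-IDH1KD cells, 750/well, had 48 h compound exposure at 37 °C.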
HT1080NT lethal – qHTS for induction of synthetic lethality in tumor cells producing 2HG: qHTS for the HT-1080-NT fibrosarcoma cell line; HT-1080-NT fibrosarcoma viability, CellTiter-Glo ATP luminescence, 48 h; Potency, µM (top dose mostly 46.1 µM), for the others: at the top dose activity, negative = less viability, most hits filed as cytotoxic; 1.6% of 360,000 active; AID 686970, 2013;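 also: NT is the 2HG producing partner of a matched IDH1 knockdown line; 0% = DMSO-treated cells and -100% = media-only wells without cells; nearly all actives have a fitted effect of over 55% in size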
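Toxicity toward the 2HG-producing NT line was scored as %Activity, normalised to DMSO and no-cell wells, from CellTiter-Glo luminescence after 48 hours' treatment.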
Starred values were filed as active, the others as inactive; i = inactive; ? = inconclusive; . = no result shown; ! = a repeat was not active. In the library only some 6.2% were active in any assay of this set; here they are far more common. Calls follow the shape of the dose curve; as a rule, active = well fitted curve in the direction sought with a large enough effect; inconclusive = small, poorly fitted or top-dose-only effect, or another doubt; inactive = no such curve, though single readings can be large; an effect the other way counts as inactive or inconclusive. Potency is read from the fitted curve at half-maximal effect.

SMILES | ATXN viability | ATXN2 expr inh | KB-V1 cytotox | KB-3-1 cytotox | HT1080 IDH1KD tx | HT1080NT lethal
O=c1ccc2ccccc2c2ccccc12 | ? | 5µM* | ? | 8.2µM* | 5.8µM* | 8.2µM*
O=C(N/N=C/c1c(O)ccc2ccccc12)Nc1ccccc1 | i | . | ? | ? | -10% | -8%
CN(C)CC(C)(C)CNC(=O)c1cnn(-c2nccc(-c3ccc4c(c3)OCO4)n2)c1-c1ccco1 | i | . | . | . | . | .
Cc1cc(C)n2c(Nc3c(C)cccc3C)c(-c3ccccn3)nc2n1 | ? | ? | ? | ? | 18µM* | ?
O=C(Nc1ccccc1N1CCN(C(=O)c2ccc(Cl)cc2)CC1)c1ccc([N+](=O)[O-])o1 | ? | ? | ? | 21µM* | ? | ?
Cc1ccc(Cn2c(-n3nc(C)cc3C)nc3c2c(=O)[nH]c(=O)n3C)cc1 | i | 2% | i | i | 5% | 8%
CCCN(C(=O)COc1cc(=O)n(CC)c2ccccc12)c1ccc(C(C)C)cc1 | ? | ? | 13µM* | ? | . | .
CC(C)C[C@@H](CN1CCC[C@H]1CN1C(=O)C(=O)NC[C@@H]1Cc1ccccc1)N1C[C@H](Cc2ccc(O)cc2)N(CC2CCCCCC2)C(=O)C1=O | ? | ? | i | ? | 18µM* | 23µM*
COc1ccccc1CN(C)C(=O)c1cccc(S(=O)(=O)N2CCc3ccccc3C2)c1 | ? | ? | i | i | 3% | 4%
Cc1ccc(-n2nc(C(=O)Nc3ccc(C)c(F)c3)c3c4ccccc4n(C)c3c2=O)cc1 | i | 3% | i | i | . | .
COC(=O)c1sccc1S(=O)(=O)N1CCN(c2ccc(C)cc2C)CC1 | i | -11% | i | i | . | .
COc1cc(/C=N/NC(=O)c2csc3c2CCCC3)cc(OC)c1O | i | 3% | i | i | -2% | 5%
CN1CCN(c2ccc(CNS(=O)(=O)Cc3cccc(C(F)(F)F)c3)cc2)CC1 | i | . | ? | ? | -22% | 18µM*
CCOC(=O)CC1CCCCN1C(=O)c1cc(COc2cccc3cnccc23)on1 (stereo not given) | ? | . | ? | i | 4.1µM* | 23µM*
CC1CCCN(CC(=O)Nc2ccc(S(=O)(=O)N3CCCCCC3)cc2)C1 (stereo not given) | i | -7% | ? | i | ? | 22µM*
COc1ccc(NCc2cccn2-c2nnc(N3CCCCCC3)s2)cc1 | i | 8% | i | i | . | .
CCOc1cccc(C2C(C(=O)c3ccc(C)o3)=C(O)C(=O)N2Cc2ccccc2)c1 (stereo not given) | i | 7% | 8.2µM* | i | 15% | 13%
COc1ccc(NC(=O)c2ccc(CN3CCN(c4ccccc4)CC3)cc2)cc1 | ? | -23% | i | i | -20% | -9%
CCCc1c(C)[nH]c2ccccc2c1=O | i | 1% | i | i | 16% | 16%
O=S(=O)(Nc1ccc(N=Nc2ccc(O)c3ccccc23)cc1)c1ccccc1 | ? | -18% | i | i | ? | -22%
CCN(CC)CCCNC(=O)CSc1c2c(nc3cc(Cl)ccc13)CCCC2 | . | ? | i | i | 23µM* | 23µM*
N#Cc1nc(-c2ccc(OCc3ccc(Cl)cc3)cc2)oc1N1CCCCC1 | . | . | i | i | . | .
CC(C)N1CCN(c2ccc(OCC3COC(Cn4cncn4)(c4ccc(Cl)cc4Cl)O3)cc2)CC1 (stereo not given) | ? | -20% | 1.2µM* | ? | -1% | -2%
Cc1ccc(-c2csc(N(CCc3ccccc3)C(=O)COc3ccccc3)n2)cc1 | i | -4% | i | i | 2% | -4%
O=C(Nc1c(Cl)cc([N+](=O)[O-])cc1Cl)c1cc(Cl)cc(Cl)c1O | . | . | ? | 18µM* | . | .
SMILES | ATXN viability | ATXN2 expr inh | KB-V1 cytotox | KB-3-1 cytotox | HT1080 IDH1KD tx | HT1080NT lethal
Cc1ccc(S(=O)(=O)N2CCN(c3ccnc(-c4cccs4)n3)CC2)cc1 | . | . | . | . | 1% | 1%
COc1cccc(-c2nc(NC(C)(C)C)c3ccccc3n2)c1O | i | 0% | 23µM* | ? | ? | ?
CNc1nccc(-c2cccnc2Oc2cc(C(=O)Nc3cccc(C(F)(F)F)c3)ccc2C)n1 | . | 24µM* | . | . | . | .
CN=C(Nc1ccc2c(c1)OCO2)SC1CC(=O)N(c2ccccc2)C1=O (stereo not given) | i | -3% | 18µM* | i | -12% | -15%
O=C(Nc1ccc(F)c(F)c1)C1CCN(S(=O)(=O)c2cccc3nonc23)CC1 | i | -14% | 12µM* | ? | -14% | ?
CC(=O)Nc1cccc(C(=O)NCc2ccc3c(c2)CCN3C(=O)c2ccc(F)cc2)c1 | . | . | i | i | . | .
O=C(CSc1ccccc1)N1CCN(S(=O)(=O)c2ccccc2)CC1 | i | -1% | i | i | -3% | 10%
CCOC(=O)Cn1c2c(c(=N)c3ccccc31)CCC2 | i | -4% | ? | i | 8% | 0%
O=C(NCCCN1CCN(c2ccccc2F)CC1)c1ccc2nc(N3CCCCC3)sc2c1 | i | 34% | i | i | . | .
O=C(Nc1ccc([N+](=O)[O-])cc1Cl)c1ccccc1O | . | . | 16µM* | 2.9µM*! | . | .
COc1cc(NC(=O)CCC2CCCC2)cc(-n2cnnn2)c1 | i | 0% | 21µM* | i | 15% | -5%
CCOc1cc(CNC(=O)c2ccccc2NC(=O)c2nsc3ccccc23)ccc1OC | i | 8% | i | i | . | .
COc1ccc(-c2cn3nc4c(nc3n2)CCCC4)cc1 | . | 16µM* | ? | ? | 11% | 7%
O=C(CN1CCN(c2ccccn2)CC1)Nc1ccccc1Br | ? | . | i | i | 0% | 3%
CCN(CC)CCn1nc(C)nc1-c1ccccc1O | i | 1% | ? | i | 4% | 1%
